# Results from the supplement of paper PMC12494721.
# Counter-ions that a name gives are not always drawn.
# Legend:
# Conditions in all cases: incubation time: 27 h, anaerobic, 37 °C;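 for the amine columns active = adjusted P below 0.05 in both replicates with a change the same way and a mean fold change under 0.8 or over 1.25; inactive = the rest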
# Escherichia coli IAI1 [1] = assay: growth (OD595) fold change vs plate DMSO controls (fold change (ratio)); higher = more growth
# Procedure, shortened: (§1)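 The reported measure is growth: the fold change against the median of DMSO controls on the plate. Absorbance at 595 nm from anaerobic 96-well mGAM cultures grown for 27 h at 37 °C was blank-subtracted, corrected for background with 20 µM compound solutions in water, and converted to OD with a calibration factor of 5. Fold changes above 1.5 appear as NA, and values are the mean of 2 biological replicates.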
# [2] = tested on: Klebsiella aerogenes DSM 30053; assay: as above
# Procedure, shortened: as §1
# [3] = tested on: Ruminococcus gnavus DSM 108212; assay: as above
# Procedure, shortened: as §1
# [4] = tested on: Klebsiella aerogenes DSM 30053; assay: fold change of Histamine concentration vs plate DMSO controls (fold change (ratio)); higher = more amine produced, active = hit call of the paper (significant change in both replicates, either direction)
# Procedure, shortened: (§2)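 Amines were quantified by LC–triple-quadrupole MS in dynamic MRM mode against external calibration curves, with drift correction within each batch. The samples were whole anaerobic mGAM cultures of four gut bacterial strains, grown for 27 h at 37 °C in 80 µL wells and extracted with cold acetonitrile/methanol with 0.1% formic acid, then centrifuged. Values are reported as fold change over DMSO controls on the same plate. The mean of 2 biological replicates is given.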
# [5] = tested on: Ruminococcus gnavus DSM 108212; assay: fold change of Tryptamine concentration vs plate DMSO controls (fold change (ratio)); higher = more amine produced, active = hit call of the paper (significant change in both replicates, either direction)
# Procedure, shortened: as §2
# Escherichia coli IAI1 [6] = assay: fold change of Putrescine concentration vs plate DMSO controls (fold change (ratio)); higher = more amine produced, active = hit call of the paper (significant change in both replicates, either direction)
# Procedure, shortened: as §2
# [7] = tested on: Klebsiella aerogenes DSM 30053; assay: as above
# Procedure, shortened: as §2
# Escherichia coli IAI1 [8] = assay: fold change of Cadaverine concentration vs plate DMSO controls (fold change (ratio)); higher = more amine produced, active = hit call of the paper (significant change in both replicates, either direction)
# Procedure, shortened: as §2
# [9] = tested on: Klebsiella aerogenes DSM 30053; assay: as above
# Procedure, shortened: as §2
# [10] = tested on: Ruminococcus gnavus DSM 108212; assay: fold change of 2-Phenylethylamine concentration vs plate DMSO controls (fold change (ratio)); higher = more amine produced, active = hit call of the paper (significant change in both replicates, either direction)
# Procedure, shortened: as §2
# [11] = tested on: Clostridium sporogenes DSM 1664; assay: growth (OD595) fold change vs plate DMSO controls (fold change (ratio)); higher = more growth
# Procedure, shortened: as §1
# [12] = tested on: Clostridium sporogenes DSM 1664; assay: fold change of Tryptamine concentration vs plate DMSO controls (fold change (ratio)); higher = more amine produced, active = hit call of the paper (significant change in both replicates, either direction)
# Procedure, shortened: as §2
SMILES,growth (Escherichia coli IAI1 [1]),growth [2],growth [3],fold change of Histamine concentration [4],fold change of Tryptamine concentration [5],fold change of Putrescine concentration (Escherichia coli IAI1 [6]),fold change of Putrescine concentration [7],fold change of Cadaverine concentration (Escherichia coli IAI1 [8]),fold change of Cadaverine concentration [9],fold change of 2-Phenylethylamine concentration [10],growth [11],fold change of Tryptamine concentration [12]
Clc1ccccc1CN1CCc2sccc2C1 [Ticlopidine hydrochloride] (20 µM),0.944,0.958,1.18,1.01 (inactive),0.983 (inactive),1.01 (inactive),0.989 (inactive),0.934 (inactive),0.98 (inactive),0.977 (inactive),,
COc1cc2nc(N3CCN(C(=O)c4ccco4)CC3)nc(N)c2cc1OC [Prazosin hydrochloride] (20 µM),1.09,0.998,0.986,1.01 (inactive),0.924 (inactive),1.16 (inactive),1.02 (inactive),0.968 (inactive),1 (inactive),0.939 (inactive),,
"CC(C)Cc1ccc([C@H](C)C(=O)O)cc1 [(S,+) Ibuprofen] (20 µM)",0.797,1.16,0.974,0.925 (inactive),1.06 (inactive),0.854 (inactive),1.03 (inactive),1.06 (inactive),1.04 (inactive),1.11 (inactive),,
CC/C=C(\C(=O)N[C@@H]1C(=O)N2C(C(=O)OCOC(=O)C(C)(C)C)=C(COC(N)=O)CS[C@H]12)c1csc(N)n1 [Cefcapene pivoxil hydrochloride monohydrate] (20 µM),0.786,1.07,,0.95 (inactive),1.02 (inactive),0.961 (inactive),0.964 (inactive),1.06 (inactive),1.03 (inactive),1.01 (inactive),0.716,1.1 (inactive)
NC(=O)c1cc[n+](CC2=C(C(=O)O)N3C(=O)[C@@H](NC(=O)C(c4ccccc4)S(=O)(=O)[O-])[C@H]3SC2)cc1 (stereo partly drawn) [Cefsulodin Sodium Salt Hydrate] (20 µM),1.04,1.02,,1.03 (inactive),0.779 (inactive),1.06 (inactive),0.997 (inactive),1.1 (inactive),0.992 (inactive),0.836 (inactive),0.555,0.838 (inactive)
C=C[C@H]1CN2CC[C@H]1C[C@@H]2[C@@H](O)c1ccnc2ccc(OC)cc12 [Quinidine hydrochloride monohydrate] (20 µM),1.01,0.966,0.981,1.11 (inactive),0.978 (inactive),0.986 (inactive),1.05 (inactive),0.921 (inactive),0.987 (inactive),1 (inactive),,
"CN1[C@@H]2CC[C@H]1CC(OC(=O)C(O)c1ccccc1)C2 (mixture of isomers) [(R,S) Homatropine hydrobromide] (20 µM)",,,,0.867 (inactive),0.99 (inactive),0.995 (inactive),0.995 (inactive),1.02 (inactive),1.02 (inactive),1.01 (inactive),,1 (inactive)
C#C[C@]1(O)CC[C@H]2[C@@H]3CCC4=CCCC[C@@H]4[C@H]3CC[C@@]21C [Lynestrenol] (20 µM),1.17,1.02,,1.06 (inactive),0.985 (inactive),1.13 (inactive),1.02 (inactive),0.997 (inactive),0.989 (inactive),1.01 (inactive),0.94,0.947 (inactive)
Nc1nc2c(ncn2COCCO)c(=O)[nH]1 [Acyclovir] (20 µM),1.05,1,1.42,1.02 (inactive),1.15 (inactive),1.03 (inactive),0.983 (inactive),1 (inactive),1.05 (inactive),1.15 (inactive),,
CC/C(=C(\c1ccccc1)c1ccc(OCCN(C)C)cc1)c1ccccc1 [Tamoxifen citrate] (20 µM),1.06,1.02,,0.918 (inactive),0.657 (active),1.06 (inactive),0.989 (inactive),1.05 (inactive),1 (inactive),0.738 (inactive),1.11,0.977 (inactive)
CCN(CC)CCNC(=O)c1ccc(N)cc1 [Procainamide hydrochloride] (20 µM),0.979,1.2,0.827,0.834 (inactive),,0.969 (inactive),0.987 (inactive),1.01 (inactive),1.04 (inactive),1.05 (inactive),,
CCc1c2c(nc3ccc(OC(=O)N4CCC(N5CCCCC5)CC4)cc13)-c1cc3c(c(=O)n1C2)COC(=O)[C@]3(O)CC [Irinotecan hydrochloride trihydrate] (20 µM),1.05,0.974,1.06,1.03 (inactive),0.937 (inactive),1.11 (inactive),1 (inactive),0.994 (inactive),0.988 (inactive),0.89 (inactive),,
CCC(C)C(C(=O)OCC[N+](C)(CC)CC)c1ccccc1 (stereo not drawn) [Valethamate bromide] (20 µM),,,,1.03 (inactive),0.996 (inactive),1.05 (inactive),1.02 (inactive),1.03 (inactive),1 (inactive),0.963 (inactive),,0.963 (inactive)
COc1ccc(CCN(C)CCCC(C#N)(c2ccc(OC)c(OC)c2)C(C)C)cc1OC (stereo not drawn) [Verapamil hydrochloride] (20 µM),1.13,0.758,1.01,0.942 (inactive),0.992 (inactive),1.05 (inactive),0.906 (inactive),0.978 (inactive),0.972 (inactive),0.95 (inactive),,
O=C(O)CCNC(=O)c1ccccc1 [Betamipron] (20 µM),0.817,0.813,0.512,1.02 (inactive),1 (inactive),1.04 (inactive),1 (inactive),1.06 (inactive),1 (inactive),0.956 (inactive),,
C[C@H](CS)C(=O)N1CCC[C@H]1C(=O)O [Captopril] (20 µM),0.976,1,0.851,1.01 (inactive),1.04 (inactive),0.963 (inactive),1 (inactive),1.01 (inactive),1 (inactive),1.04 (inactive),,
OC(c1cc(C(F)(F)F)nc2c(C(F)(F)F)cccc12)C1CCCCN1 (stereo not drawn) [Mefloquine hydrochloride] (20 µM),0.858,0.808,1,,,,,,,,0.869,
Cc1ccc(NC(=O)c2ccc(CN3CCN(C)CC3)cc2)cc1Nc1nccc(-c2cccnc2)n1 [Imatinib] (20 µM),1.07,1.05,1.17,1.01 (inactive),1.07 (inactive),0.954 (inactive),0.962 (inactive),0.95 (inactive),1.04 (inactive),1.08 (inactive),,
CC[C@]12CCCN3CCc4c(n(c5ccccc45)[C@@](O)(C(=O)OC)C1)[C@@H]32 [Vincamine] (20 µM),1.01,1.05,0.949,1.01 (inactive),0.973 (inactive),0.996 (inactive),1 (inactive),1.02 (inactive),0.99 (inactive),0.942 (inactive),,
Cc1cnc(NC(=O)C2=C(O)c3ccccc3S(=O)(=O)N2C)s1 [Meloxicam] (20 µM),0.997,0.98,0.801,1.03 (inactive),1.02 (inactive),1.04 (inactive),0.995 (inactive),0.959 (inactive),0.996 (inactive),1.03 (inactive),,
C[C@H]1[C@H](NC(=O)/C(=N\OC(C)(C)C(=O)O)c2csc(N)n2)C(=O)N1S(=O)(=O)O [Aztreonam] (20 µM),1.04,0.662,1.04,0.865 (inactive),1.05 (inactive),0.86 (inactive),1.13 (inactive),1.03 (inactive),1.06 (inactive),1.04 (inactive),,
CCN1CCN(C(=O)N[C@@H](C(=O)N[C@@H]2C(=O)N3C(C(=O)O)=C(CSc4nnnn4C)CS[C@H]23)c2ccc(O)cc2)C(=O)C1=O [Cefoperazone dihydrate] (20 µM),0.0154,0.724,0.0225,0.472 (active),0.0363 (active),0.451 (inactive),0.86 (inactive),1.36 (inactive),1.13 (inactive),0.0394 (active),,
